This note sets out measurements from PubChem BioAssay.

The nature of test [1]: yeast TOR pathway RPL19A-GFP modulators, primary screen, cell-based, S. cerevisiae, multiplex flow cytometry (AID 1862; in the data active = percent of DMSO control GFP below about 86%;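 also: lower values mimic rapamycin by blocking the RPL19A rise seen in DMSO cells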). Particulars: S. cerevisiae RPL19A-GFP strain, flow cytometry fluorescence, 3 h; at 10 µM; stronger effect = lower value.
Test [2] is described as follows: modulators of MEP2-GFP levels in yeast, primary screen, S. cerevisiae, multiplex flow cytometry (AID 1867;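 active = GFP response, as percent of the DMSO control, above the screen-wide mean plus 3 SD, about 139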;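 also: median GFP channel fluorescence of barcode-gated MEP2-GFP cells measured by flow cytometry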). Particulars: S. cerevisiae MEP2-GFP strain, 3 h, at 10 µM, stronger effect = higher value, 100% means same as DMSO wells. For orientation: Flow cytometry measures light scatter and fluorescence of single cells or particles in a stream.
Test [3] in a line: modulators of CIT2-GFP expression in yeast, primary screen, S. cerevisiae, GFP fusion, multiplex flow cytometry (AID 1870;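 active = percent response above a set limit, the screen-wide mean plus 3 SD, cut at about 130% in these data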;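 also: barcoded CIT2-GFP strain pooled with four other GFP strains with rapamycin as positive control; median GFP fluorescence per well over plate mean of DMSO wells so 100% = DMSO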). Particulars: 3 h, at 10 µM, stronger effect = higher value.
The nature of test [4]: modulators of LAP4-GFP expression in yeast, primary screen, S. cerevisiae, multiplex flow cytometry (AID 1873;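 active = GFP signal, as percent of the solvent control, above the screen mean plus 3 SD, about 149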). Particulars: 3 h, at 10 µM, stronger effect = higher value.
Test [5] in a line: modulators of AGP1-GFP expression in yeast TOR pathway, primary screen, cell-based, multiplex flow cytometry, S. cerevisiae (AID 1887;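 active = GFP signal above the screen-wide mean plus 3 SD, that is over about 124.5% of the solvent control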;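 also: AGP1-GFP fusion strain of S. cerevisiae within a five-strain barcoded multiplex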). The conditions noted are these: 3 h, at 10 µM, stronger effect = higher value.
Test [6] can be described thus: inhibitors of CD8+ T cell-vesicle binding, pilot screen, LFA-1/ICAM-1 modulator project, MLPCN validation set, flow cytometry (AID 2523;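 active = response below a set limit, under 55% cells CD8-positive and vesicle-bound, and CD8 cells' 90th-percentile brightness under 279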;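 as to vesicle binding response: mean PE anti-B7-1 fluorescence of CD8+ cells relative to row control; 100% = QL9-loaded vesicles with DMSO vehicle in the same plate row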). The conditions noted are these: 2C mouse CD8+ T cells, at 7 µM, stronger effect = lower value; double positive events: measured here: CD8+/vesicle+ event percentage.
Test [7] addresses Integrin beta-1 (Homo sapiens) + Integrin alpha-4 (Homo sapiens) (UniProt P13612+P05556). Put plainly: inhibition of HUTS-21 binding to VLA-4, pilot screen, VLA-4 allosteric modulator project, U937 cells, HUTS-21 mAb, flow cytometry, validation set (AID 2674;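 active = inhibition above 50%, about 3 SD of the validation set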;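 also: antibody binding induced by the VLA-4 ligand LDV present at three times its Kd; 0% = LDV ligand with antibody and no compound and 100% = antibody without LDV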). Particulars: HUTS-21 LIBS mAb binding, at 6.7 µM, stronger effect = higher value, binding induced by LDV ligand.
A short description of test [8]: superoxide lowering in aged yeast cells, pilot screen, validation compound set (AID 2706;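 active = superoxide response below 65% of plate, a cut near 3 SD across the whole screen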;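 also: yeast exposed to compound for one week at 30 degrees C before staining; 100% = mean of all compound wells on the same plate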). Particulars: S. cerevisiae aging, superoxide DHE fluorescence; at 10 µM, stronger effect = lower value.
Test [9] concerns the target Beta-adrenergic receptor kinase 1 (Homo sapiens) (UniProt P25098). Put plainly: GRK2 binders displacing RNA aptamer, biochemical, validation, human GRK2, bead flow cytometry (AID 488806;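 active = aptamer binding inhibition above 30%, about 3 SD of noise from non-fluorescent compounds; inactive = inhibition at or below 30%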). The conditions noted are these: bead-bound GRK2, FAM-aptamer displacement, at 10 µM, stronger effect = higher value.
The target in test [10] is AP-2 complex subunit beta (Homo sapiens) (UniProt P63010). Put plainly: inhibitors of arrestin peptide binding to AP2, pilot screen, biochemical, validation set, GST-AP2 beads, flow cytometry (AID 504541).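 Also: AP2 carries R879A mutation and is captured from E. coli lysate; bead-bound FITC arrestin peptide fluorescence measuring arrestin peptide binding to AP2; 0% = DMSO wells and 100% = excess unlabeled arrestin peptide control.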 Particulars: FITC arrestin peptide, at 10 µM, stronger effect = higher value, AP2 beta2 appendage fragment, R879A mutant.
AP-2 complex subunit beta (Homo sapiens), sequence (P63010 whole entry, looked up, the tested form may be a part, one chain of several): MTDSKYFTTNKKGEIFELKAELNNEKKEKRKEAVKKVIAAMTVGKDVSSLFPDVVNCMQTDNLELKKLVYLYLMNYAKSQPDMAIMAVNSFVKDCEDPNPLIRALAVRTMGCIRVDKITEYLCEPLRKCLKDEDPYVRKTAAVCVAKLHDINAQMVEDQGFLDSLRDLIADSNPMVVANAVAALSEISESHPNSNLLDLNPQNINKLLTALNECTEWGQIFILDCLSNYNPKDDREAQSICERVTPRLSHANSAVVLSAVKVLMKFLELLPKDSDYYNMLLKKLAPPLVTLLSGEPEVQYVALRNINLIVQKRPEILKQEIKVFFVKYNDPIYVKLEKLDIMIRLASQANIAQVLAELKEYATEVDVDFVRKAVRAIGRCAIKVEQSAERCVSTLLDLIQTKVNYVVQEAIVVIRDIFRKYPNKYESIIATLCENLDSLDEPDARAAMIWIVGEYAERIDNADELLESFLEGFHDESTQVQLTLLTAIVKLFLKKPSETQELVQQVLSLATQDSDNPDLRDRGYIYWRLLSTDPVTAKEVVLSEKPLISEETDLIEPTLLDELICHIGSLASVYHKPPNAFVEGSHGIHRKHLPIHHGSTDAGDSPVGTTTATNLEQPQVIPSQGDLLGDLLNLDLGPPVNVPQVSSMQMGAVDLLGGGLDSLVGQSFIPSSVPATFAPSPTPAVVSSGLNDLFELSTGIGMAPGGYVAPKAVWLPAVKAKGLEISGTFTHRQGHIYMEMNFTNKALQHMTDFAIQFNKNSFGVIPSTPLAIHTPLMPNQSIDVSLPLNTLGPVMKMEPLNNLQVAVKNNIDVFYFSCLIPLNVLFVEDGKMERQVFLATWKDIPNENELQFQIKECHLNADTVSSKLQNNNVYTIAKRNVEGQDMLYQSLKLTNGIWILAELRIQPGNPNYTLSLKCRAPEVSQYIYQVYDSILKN
A short description of test [11]: yeast V-ATPase proton transport modulators, S. cerevisiae, pHLuorin, HTS validation (AID 504600; in the data active = response above about 15%;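 also: plate controls were DMSO for no effect and reference compound for full effect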). The conditions noted are these: S. cerevisiae pHLuorin cytosolic pH, at 10 µM, stronger effect = higher value.
Test [12] relates to anti-desmoglein-3 scFv antibody binding to human DSG3. Put plainly: inhibitors of anti-DSG3 scFv binding to DSG3, pilot screen, biochemical, validation compound set, bead-based, flow cytometry (AID 588368;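 active = binding below the plate cutoff, the plate median minus 3 SD, with a reading above zero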;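 also: signal is the median channel fluorescence of bead-bound GFP antibody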). The conditions noted are these: Protein G beads, DSG3-Fc, scFv-GFP binding, at 10 µM, stronger effect = lower value.
Test [13] in a line: inhibitors of fungal efflux pumps CDR1, CDR2, MDR1, pilot screen, validation compound set, multiplex, phenotypic (AID 588506;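 active = efflux inhibition above 0.42, the validation set average plus 4 SD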;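 also: Nile Red retained in cells so higher fluorescence means more efflux inhibition; 0 = negative control wells and 1 = enniatin B 25 µM full block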). Particulars: S. cerevisiae pump-expressing triplex, Nile Red efflux flow cytometry; at 10 µM; stronger effect = higher value; the pumps come from Candida albicans.
The target of test [14] is ATP-binding cassette sub-family B member 6 (Homo sapiens) (UniProt Q9NP58). Put plainly: ABCB6 transporter inhibitors, pilot screen, K562-ABCB6 cells, flow cytometry, validation set (AID 588550;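 active = inhibition above the screen-wide mean plus 3 SD, about 51%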;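 also: 0% = DMSO wells and 100% = benzethonium chloride 70 µM positive control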). Particulars: K562-ABCB6 porphyrin accumulation, 1 h, at 10 µM, stronger effect = higher value.
ATP-binding cassette sub-family B member 6 (Homo sapiens), sequence (Q9NP58 whole entry, looked up): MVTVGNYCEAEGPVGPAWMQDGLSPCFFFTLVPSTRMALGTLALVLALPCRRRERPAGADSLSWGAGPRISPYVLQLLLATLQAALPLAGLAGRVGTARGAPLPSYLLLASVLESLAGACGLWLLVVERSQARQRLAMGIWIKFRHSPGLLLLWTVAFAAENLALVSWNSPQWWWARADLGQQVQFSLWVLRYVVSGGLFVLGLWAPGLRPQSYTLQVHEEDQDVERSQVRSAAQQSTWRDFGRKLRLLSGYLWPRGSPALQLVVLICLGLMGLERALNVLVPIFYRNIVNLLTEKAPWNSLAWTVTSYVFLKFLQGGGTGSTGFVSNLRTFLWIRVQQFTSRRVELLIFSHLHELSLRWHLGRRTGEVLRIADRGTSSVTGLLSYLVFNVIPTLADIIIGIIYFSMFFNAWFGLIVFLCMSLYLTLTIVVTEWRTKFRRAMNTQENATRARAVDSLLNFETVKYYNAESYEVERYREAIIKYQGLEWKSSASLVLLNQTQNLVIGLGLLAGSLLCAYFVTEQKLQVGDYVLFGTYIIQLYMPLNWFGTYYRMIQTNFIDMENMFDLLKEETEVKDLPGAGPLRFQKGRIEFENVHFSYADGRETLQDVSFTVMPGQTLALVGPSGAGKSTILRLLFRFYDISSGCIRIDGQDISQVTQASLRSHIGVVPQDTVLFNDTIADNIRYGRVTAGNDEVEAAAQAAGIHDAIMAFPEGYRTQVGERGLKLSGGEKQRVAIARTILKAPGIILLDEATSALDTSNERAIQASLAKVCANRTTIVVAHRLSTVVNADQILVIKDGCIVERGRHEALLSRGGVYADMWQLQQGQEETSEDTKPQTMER
Test [15] can be described thus: promoters of myeloid differentiation in arrested cells, primary screen, cell-based, GFP/MAC1 double positive, flow cytometry, validation set (AID 588685;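 active = differentiation response of at least 50%, scaled between solvent and reference control, from cells with both markers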;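 also: compound exposure lasts four days before antibody staining and flow analysis; 0% = DMSO wells and 100% = 5 µM fulvestrant positive control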). The conditions noted are these: ER-HoxA9 marrow cells, stronger effect = higher value, normalized: vehicle 0, fulvestrant 100.

Records with an inconclusive call do not appear. The source made the active and inactive calls.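 The calls were made as follows, unless noted: active = inhibition above 54%, about 3 SD of non-fluorescent compounds; inactive = the rest.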 Peptide text beside a SMILES is read from it. * marks the point of attachment. Boc = CC(C)(C)OC(=O)*; OBn = c1ccc(CO*)cc1

Beta-adrenergic receptor kinase 1 (Homo sapiens), sequence (P25098 whole entry, looked up): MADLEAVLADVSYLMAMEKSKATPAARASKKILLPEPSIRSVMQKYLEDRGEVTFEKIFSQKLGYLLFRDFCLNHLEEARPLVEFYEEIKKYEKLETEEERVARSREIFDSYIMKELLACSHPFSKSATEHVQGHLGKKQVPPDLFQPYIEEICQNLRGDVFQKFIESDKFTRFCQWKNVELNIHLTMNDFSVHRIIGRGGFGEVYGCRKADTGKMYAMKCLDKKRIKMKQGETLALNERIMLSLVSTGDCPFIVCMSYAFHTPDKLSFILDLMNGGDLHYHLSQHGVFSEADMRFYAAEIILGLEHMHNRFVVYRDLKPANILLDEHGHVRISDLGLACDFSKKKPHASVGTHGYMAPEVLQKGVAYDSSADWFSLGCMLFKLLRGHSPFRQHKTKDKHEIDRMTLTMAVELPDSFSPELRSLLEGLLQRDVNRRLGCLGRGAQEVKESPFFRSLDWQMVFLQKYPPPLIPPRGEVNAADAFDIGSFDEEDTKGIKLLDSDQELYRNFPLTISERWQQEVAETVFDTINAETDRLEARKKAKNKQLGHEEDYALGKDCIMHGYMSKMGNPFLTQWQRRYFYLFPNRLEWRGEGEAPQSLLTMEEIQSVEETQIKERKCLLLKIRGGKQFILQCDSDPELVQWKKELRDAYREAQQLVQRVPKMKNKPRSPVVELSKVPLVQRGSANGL
Integrin beta-1 (Homo sapiens) + Integrin alpha-4 (Homo sapiens), sequence (P05556 whole entry, looked up): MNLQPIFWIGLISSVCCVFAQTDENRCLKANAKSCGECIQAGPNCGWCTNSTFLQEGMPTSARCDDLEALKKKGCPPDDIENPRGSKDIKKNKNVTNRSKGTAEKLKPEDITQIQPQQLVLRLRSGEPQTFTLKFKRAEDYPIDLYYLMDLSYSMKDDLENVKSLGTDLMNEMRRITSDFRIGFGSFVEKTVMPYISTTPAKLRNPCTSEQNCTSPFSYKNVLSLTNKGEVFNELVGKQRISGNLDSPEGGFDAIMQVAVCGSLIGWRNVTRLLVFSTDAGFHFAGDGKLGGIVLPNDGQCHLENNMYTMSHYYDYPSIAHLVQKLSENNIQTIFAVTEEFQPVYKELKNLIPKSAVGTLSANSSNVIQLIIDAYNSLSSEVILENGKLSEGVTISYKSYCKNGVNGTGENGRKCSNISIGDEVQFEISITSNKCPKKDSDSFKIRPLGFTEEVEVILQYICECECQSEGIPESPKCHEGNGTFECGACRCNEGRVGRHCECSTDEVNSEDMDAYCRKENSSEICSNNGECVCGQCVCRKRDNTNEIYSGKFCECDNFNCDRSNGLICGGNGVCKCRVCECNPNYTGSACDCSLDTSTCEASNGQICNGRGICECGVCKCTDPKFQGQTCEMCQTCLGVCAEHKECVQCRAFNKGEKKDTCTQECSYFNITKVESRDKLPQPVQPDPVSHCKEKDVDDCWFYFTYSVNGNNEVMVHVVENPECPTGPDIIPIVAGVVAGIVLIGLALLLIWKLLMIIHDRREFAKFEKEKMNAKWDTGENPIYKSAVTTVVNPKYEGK
Integrin beta-1 (Homo sapiens) + Integrin alpha-4 (Homo sapiens), sequence (P13612 whole entry, looked up): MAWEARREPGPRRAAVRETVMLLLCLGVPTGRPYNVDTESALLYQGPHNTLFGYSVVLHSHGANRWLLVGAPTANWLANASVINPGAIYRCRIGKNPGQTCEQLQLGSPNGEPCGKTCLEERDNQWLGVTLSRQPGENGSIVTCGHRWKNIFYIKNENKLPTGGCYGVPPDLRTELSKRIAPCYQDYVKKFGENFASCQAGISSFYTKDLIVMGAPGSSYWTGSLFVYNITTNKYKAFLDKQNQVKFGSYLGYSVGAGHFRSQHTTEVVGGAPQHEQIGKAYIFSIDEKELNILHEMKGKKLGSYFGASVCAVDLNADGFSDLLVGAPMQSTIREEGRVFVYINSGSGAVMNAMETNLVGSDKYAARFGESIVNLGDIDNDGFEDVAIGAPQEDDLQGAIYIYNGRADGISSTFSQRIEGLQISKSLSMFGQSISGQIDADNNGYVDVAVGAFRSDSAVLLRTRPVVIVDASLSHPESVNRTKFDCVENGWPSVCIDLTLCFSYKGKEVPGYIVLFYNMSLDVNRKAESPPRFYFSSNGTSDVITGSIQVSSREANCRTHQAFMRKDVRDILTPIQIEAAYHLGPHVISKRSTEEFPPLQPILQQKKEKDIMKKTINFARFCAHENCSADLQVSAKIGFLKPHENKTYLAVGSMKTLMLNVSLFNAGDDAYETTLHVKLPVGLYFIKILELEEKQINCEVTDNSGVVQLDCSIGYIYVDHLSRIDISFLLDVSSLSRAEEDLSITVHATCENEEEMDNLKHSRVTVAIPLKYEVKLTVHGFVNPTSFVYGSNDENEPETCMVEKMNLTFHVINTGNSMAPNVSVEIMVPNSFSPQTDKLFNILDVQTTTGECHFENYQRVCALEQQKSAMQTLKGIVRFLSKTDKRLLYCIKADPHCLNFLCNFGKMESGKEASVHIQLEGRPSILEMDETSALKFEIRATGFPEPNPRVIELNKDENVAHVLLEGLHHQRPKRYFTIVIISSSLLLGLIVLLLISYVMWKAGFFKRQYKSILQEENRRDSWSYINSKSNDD

Take `CC(C)(C)OC(=O)N1CCCC1C(=O)NC(Cc1ccccc1)C(=O)O` (stereo not drawn) (Boc-Pro-Phe-OH; configuration not given here): the percent of DMSO control GFP in test [1] is 101% (inactive). The GFP response vs DMSO in test [2] is 98.9% (inactive); in [4], 104% (inactive). Moreover, in test [3], the percent response of DMSO control was 104% (inactive). The GFP response, % of DMSO in [5] is 102% (inactive). Also, the double positive events in test [6] was 61.4%. In addition, the vesicle binding response in test [6] was 186% (inactive). In addition, the inhibition (commonly the drop in the measured response relative to a control, in per cent) is 13.8% (inactive) in test [7], 9.73% (inactive) in [10] and 10% (inactive) in test [14]. Also, the superoxide response (% of plate) in test [8] was 92.5% (inactive). Also, the aptamer binding inhibition in test [9] is -1% (inactive). In test [11], the response is 4.48% (inactive). Also, the binding (% of control) in [12] is 101% (inactive). Besides, the efflux inhibition (fraction of control) in test [13] is 0.22 (inactive). Further, in test [15], the differentiation response is 7.87% (inactive).

Take `COc1ccc(CNC(=O)C2CCN(C(=O)[C@@H](CC(C)C)NC(=O)OC(C)(C)C)CC2)cc1`: in test [1], the percent of DMSO control GFP was 98.3% (inactive). Further, the values for the GFP response vs DMSO in [2] and in test [4] were 90.8% (inactive) and 92.3% (inactive), respectively. Further, the percent response of DMSO control in test [3] was 98.8% (inactive). In addition, the GFP response, % of DMSO in test [5] is 92.7% (inactive). For the same molecule, in test [6], the double positive events came out at 63.6%. For the same molecule, in [6], the vesicle binding response was 326% (inactive). Further, the inhibition was 14.7% (inactive) in test [7], -7.96% (inactive) in test [10] and 8% (inactive) in [14]. The superoxide response (% of plate) in test [8] was 98.6% (inactive). The aptamer binding inhibition in test [9] was 1% (inactive). In addition, the response in test [11] was -2.19% (inactive). The binding (% of control) in test [12] is 98.7% (inactive). Moreover, the efflux inhibition (fraction of control) in test [13] is -0.09 (inactive). Besides, the differentiation response in [15] is 3.03% (inactive).

Take `CC(C)CC(NC(=O)C(NC(=O)OC(C)(C)C)C(C)C)C(=O)NC(CCC(=O)OCc1ccccc1)C(N)=O` (stereo not drawn) (Boc-Val-Leu-Glu(OBn)-NH2; configuration not given here): the percent of DMSO control GFP in [1] is 99.6% (inactive). Besides, the GFP response vs DMSO in test [2] was 98.9% (inactive); in [4] it was 84.3% (inactive). Further, in test [3], the percent response of DMSO control was 95.9% (inactive). For the same molecule, the GFP response, % of DMSO in test [5] was 93.1% (inactive). The same molecule returned a double positive events in [6] of 65%. Besides, the vesicle binding response in test [6] is 186% (inactive). For the same molecule, the inhibition was 3.49% (inactive) in [7], 2.78% (inactive) in test [10] and 11% (inactive) in test [14]. Besides, in test [8], the superoxide response (% of plate) was 94.3% (inactive). Besides, the aptamer binding inhibition in test [9] was 0% (inactive). In addition, the response in [11] is -7.35% (inactive). In addition, the binding (% of control) in test [12] is 101% (inactive). Moreover, the efflux inhibition (fraction of control) in [13] is 0.41 (inactive). Further, the differentiation response in test [15] was 22.4% (inactive).

`O=C(COc1ccccc1)N1CCN(c2ccccc2)CC1`: the percent of DMSO control GFP in [1] is 102% (inactive). In addition, the GFP response vs DMSO in test [2] was 104% (inactive); in [4], 100% (inactive). Moreover, the percent response of DMSO control in [3] was 103% (inactive). The GFP response, % of DMSO in test [5] was 97.8% (inactive). Further, the double positive events in test [6] came to 53.2%. Further, in test [6], the vesicle binding response is 176% (inactive). For the same molecule, the inhibition is -3.97% (inactive) in test [7], 5.07% (inactive) in test [10] and 6% (inactive) in [14]. In addition, in [8], the superoxide response (% of plate) is 94% (inactive). The aptamer binding inhibition in test [9] is 2% (inactive). The response in [11] was -1.27% (inactive). Further, the binding (% of control) in test [12] is 97.8% (inactive). Further, in [13], the efflux inhibition (fraction of control) was 0.25 (inactive). In addition, the differentiation response in test [15] was 9.49% (inactive).

Regarding `CC(=O)OCC(=O)[C@@]12OC(C)(C)O[C@@H]1C[C@H]1[C@@H]3C[C@H](F)C4=CC(=O)C=C[C@]4(C)[C@@]3(F)[C@@H](O)C[C@@]12C`, the percent of DMSO control GFP in test [1] was 104% (inactive). In addition, the GFP response vs DMSO was 107% (inactive) in test [2] and 100% (inactive) in test [4]. In test [3], the percent response of DMSO control is 106% (inactive). Moreover, the GFP response, % of DMSO in [5] is 105% (inactive). Further, the double positive events in test [6] stood at 64.6%. Further, the vesicle binding response in test [6] is 212% (inactive). In addition, the inhibition is 3.49% (inactive) in test [7], 2.71% (inactive) in test [10] and 8% (inactive) in test [14]. In addition, in [8], the superoxide response (% of plate) is 94.7% (inactive). In addition, in test [9], the aptamer binding inhibition is 0% (inactive). In addition, the response in test [11] was 1.38% (inactive). For the same molecule, the binding (% of control) in test [12] was 91.8% (inactive). In addition, the efflux inhibition (fraction of control) in test [13] is 0.03 (inactive). Also, in test [15], the differentiation response is 19.2% (inactive).
